Records with an inconclusive call do not appear. The source made the active and inactive calls. The call rests on the fitted dose curve; in most records, active means well fitted inhibition curve with a large enough effect; inconclusive means small, poorly fitted or top-dose-only effect; inactive means flat fitted curve, though single readings scatter.
On the % scale 0 is the no-effect control and ±100 the full control effect; potency means the concentration at half of the fitted maximal effect.

The experiment is described as follows: CHOP2 Reporter Counterscreen Assay for Inhibitors of Ubiquitin-specific Protease USP2a.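 Further: activated enterokinase alone at 50 pM in a cell-free format rather than USP2a or CHOP2; nearly all actives have a fitted effect of over 55% in size.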 As to conditions: purified enterokinase, fluorogenic substrate, 485/531 nm; series mostly up to 38.3 µM; activity change, negative = inhibition: at the top concentration. Summed up: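 Cell-free counterscreen with pre-activated enterokinase alone (50 pM final) in 20mM Tris-HCl pH 8.0, 2mM CaCl2, 2mM beta-mercaptoethanol, 0.05% CHAPS; compound preincubation 30 min RT, reporter substrate 25nM final, fluorescence read after 10 min (Ex 485/Em 531).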
Background: A counterscreen serves to expose hits that act by an unwanted route or on another target.
`CCCCCCCCCCOC(=O)Cn1c(COc2ccccc2)[n+](C)c2ccccc21`: the Potency was 11.2 µM (active).

Consider `Cc1ccc(NC(=O)CCC(=O)OC(C)C(=O)c2ccccc2)cc1` (configuration not stated), for which the “activity change, negative = inhibition” value was -2.47% (inactive). As to `O=C1NC[C@@H](c2ccccc2)OC(=O)[C@@H](Cc2ccc(F)cc2)CC/C=C/C[C@@H]1CC(=O)N(CCO)Cc1ccccc1`, the “activity change, negative = inhibition” value was -2.43% (inactive).

As for `CCCCNc1nc2ccccc2nc1NS(=O)(=O)c1cccs1`, the “activity change, negative = inhibition” value was 3.62% (inactive). On to `CCOC(=O)c1c(C)c(C(=O)O)n(C)c1C`, for which the “activity change, negative = inhibition” value is 2.01% (inactive). Same read-out and setting: to `CC1CCCCN1CCNC(=O)c1cnn2ccccc12` (configuration not stated) belongs 1.66% (inactive); to `CC1=CC(C)(C)N(C(=O)c2ccccc2)c2ccccc21`, 6.73% (inactive); to `CCCOc1ccc(-c2nc(C#N)c(N3CCN(CC)CC3)o2)cc1`, -0.81% (inactive).

In the case of `O=C(O)c1cc(N2N=C(C(F)(F)F)/C(=C/C=C/c3ccco3)C2=O)ccc1Cl`, the Potency was 3.98 µM (active). On to `Cc1cccc(Nc2nc(NCc3ccco3)c3ccccc3n2)c1`, for which the “activity change, negative = inhibition” value is -15.7% (inactive). On the same count and under the same terms, the figure for `Cc1ccc2[nH]c(C)c(CCNC(=O)c3cc4cc([N+](=O)[O-])ccc4oc3=O)c2c1` is -5.03% (inactive); for `Cc1cc(NC(=O)CN2C(=O)NC3(CCCCC3C)C2=O)no1` (configuration not stated) it is -2.71% (inactive). With `O=C(NCCc1ccccc1)c1ccc2nc(-c3ccco3)c(-c3ccco3)nc2c1`, the Potency is 5.01 µM (active). As to `CC(C)(C)NC(=O)CSc1nc(O)cc(=O)n1-c1ccccc1F`, the “activity change, negative = inhibition” value was 7.8% (inactive).

Turning to `Cc1ccc(/C(N)=N/OC(=O)Oc2ccccc2)cc1`, the “activity change, negative = inhibition” value was -0.304% (inactive).

For `Oc1ccc(/C=N/NC(=S)N/N=C/c2ccc(O)cc2)cc1`, the “activity change, negative = inhibition” value was 6.72% (inactive). On to `CC(C)(C)c1cc(Br)ccc1OCC(=O)Nc1ncn[nH]1`, for which the “activity change, negative = inhibition” value is 4.35% (inactive).

Source of the values: PubChem BioAssay AID493169 (National Center for Advancing Translational Sciences (NCATS), 2011).
